Screening results: PubChem BioAssay, National Center for Advancing Translational Sciences (NCATS)
Menin-MLL FL inh = displaces fluorescein MLL peptide from human menin. Fluorescence polarization, fluorescein-MLL peptide displacement from menin. 290,000 tested, under 10 active. FP activity change, % at 61.4 µM; active means well fitted curve in the direction sought with a large enough effect in the polarisation, not every such curve was filed as active; inconclusive means small, poorly fitted or top-dose-only effect, or effect the other way, or a change in a side signal; inactive means no such curve, though single readings can be large or run the other way; the % refers to the polarisation; further: % of control where 0% means no effect
Chronic BCR inh = chronic active BCR signaling inhibition. ABC-DLBCL IkBa-CBG/CBR reporter, luminescence ratio, 4 h. Potency, µM (titrated, usually from 46.1 µM), inactives show at the top dose activity change, negative = inhibition, hits mostly inhibitors. 0.05% of 340,000 active; active means well fitted inhibition curve with a large enough effect in the signal ratio, with a control signal flat, not every such curve was filed as active; inconclusive means small, poorly fitted or top-dose-only effect, or effect the other way, or a change in a side signal; the % refers to the signal ratio;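 further: potency means the concentration at half of the fitted maximal effect; plate controls were basal doxycycline-induced cells for no effect and cells given 10 µM MG132 for full effect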
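TMD8 human ABC-DLBCL cells with doxycycline-inducible IκBα–green luciferase fusion and unfused red luciferase, in 0.5% FBS medium; compounds up to 46 uM, 4 h at 37C. Green/red luminescence ratio, filter-overlap corrected, fitted to concentration-response curves.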
TSG101-PTAP inh = blocks PTAP/TSG101 interaction to inhibit HIV-1 budding. Q99816. Fluorescence polarization, FITC-PTAP peptide / Tsg101 binding. Potency, µM (series often up to 115 µM), for inactives: top-dose activity change, negative = inhibition, usual class: inhibitors. 340,000 tested, under 10 active; active means well fitted inhibition curve with a large enough effect in the main read-out, with a control signal flat, not every such curve was filed as active; inconclusive means small, poorly fitted or top-dose-only effect, or effect the other way, or a change in a side signal; inactive means no such curve, though single readings can be large or run the other way; further: potency means the concentration at half of the fitted maximal effect; % of control where 0% means no effect
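FP read-out: FITC-PTAP peptide, 50 nM final, binding Tsg101 binding domain, 10 uM final; 20 min, r.t.; 10 mM HEPES pH 7.5, 0.15 M NaCl, 0.01% Tween 20, 3 mM EDTA, 0.1 mM TCEP.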
Menin MLL FP TR = menin-MLL binding inhibition, Texas Red mutant peptide; O00255; Menin + Texas Red MLL mutant peptide, fluorescence polarization; Potency, µM (top dose mostly 61.6 µM), for the others: at the top dose FP activity change, negative = inhibition, usual class: inhibitors; 0.23% of 270,000 active; active means well fitted inhibition curve with a large enough effect in the polarisation, with a control signal flat, not every such curve was filed as active; inconclusive means small, poorly fitted or top-dose-only effect, or effect the other way, or a change in a side signal; inactive means no such curve, though single readings can be large or run the other way; the % refers to the polarisation; further: potency means the concentration at half of the fitted maximal effect; % of control where 0% means no effect
B2AR arrestin = beta2AR (human) beta-arrestin recruitment activity | P07550 | beta-arrestin recruitment to beta2AR, cell-based reporter | Potency, µM (titrated, usually from 46.1 µM), without a hit: top-dose activation, usual class: activators | 0.02% of 330,000 active | AID 492947; active means well fitted activation curve with a large enough effect; inconclusive means small, poorly fitted or top-dose-only effect;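 further: potency means the concentration at half of the fitted maximal effect; 0% = DMSO controls and full agonism = EC100 isoproterenol or metaproterenol; nearly all actives have a fitted effect of over 65% in size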
Target sequence (P07550 whole entry, looked up): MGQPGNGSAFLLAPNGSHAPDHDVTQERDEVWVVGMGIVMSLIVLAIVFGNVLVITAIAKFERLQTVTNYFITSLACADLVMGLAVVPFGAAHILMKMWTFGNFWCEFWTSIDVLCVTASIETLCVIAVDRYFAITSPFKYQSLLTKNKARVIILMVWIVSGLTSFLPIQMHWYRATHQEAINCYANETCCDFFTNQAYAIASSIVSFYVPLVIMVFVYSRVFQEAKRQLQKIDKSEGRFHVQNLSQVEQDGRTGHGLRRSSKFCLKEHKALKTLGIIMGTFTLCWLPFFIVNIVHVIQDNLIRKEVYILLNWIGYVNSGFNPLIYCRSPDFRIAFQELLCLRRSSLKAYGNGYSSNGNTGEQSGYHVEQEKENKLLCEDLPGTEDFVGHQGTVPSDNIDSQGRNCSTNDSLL
CXXC DNA block = MLL CXXC-DNA interaction inhibition | 0.037% of 290,000 active | MLL-CXXC / FITC-HOXA9 DNA fluorescence polarization | Potency, µM (highest dose often 115 µM), inactives show at the highest dose activity change, negative = inhibition, most hits filed as inhibitors; active means well fitted inhibition curve with a large enough effect in the polarisation, with a control signal flat, not every such curve was filed as active; inconclusive means small, poorly fitted or top-dose-only effect, or effect the other way, or a change in a side signal; inactive means no such curve, though single readings can be large or run the other way; the % refers to the polarisation; further: potency means the concentration at half of the fitted maximal effect
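Fluorescence polarization: 7 uM MLL-CXXC (stock) preincubated 5 min with compounds, then 50 nM fluorescein-HOX-A9 DNA (stock) added; 30 min ambient. Buffer 50 mM Tris-HCl pH 7.5, 50 mM NaCl, 1 mM DTT, 0.05% BSA.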
Numbers without * were called inactive; ? = inconclusive; / = no result shown. This is one part of a sample in which hits are shown more often than they occur.

SMILES	Menin-MLL FL inh	Chronic BCR inh	TSG101-PTAP inh	Menin MLL FP TR	B2AR arrestin	CXXC DNA block
CCN(CC)C(=S)SSC(=S)N(CC)CC	-1	?	2%	-18%	0.65µM*	?
CS(=O)(=O)N1CCN(C2C3CC4CC(C3)CC2C4)CC1 (configuration not stated)	-5	10%	-11%	-26%	0%	-13%
COc1ccc(CNC(=O)c2ccc[nH]2)cc1	-3	-3%	-2%	26%	0%	0%
COc1ccc(C(=O)NC(=S)NCc2cccnc2)cc1Cl	0	-23%	-4%	-9%	0%	6%
CCn1cc(C(=O)NCCc2ccc(OC)c(OC)c2)c(=O)c2cc(S(=O)(=O)N3CCOCC3)ccc21	0	?	0%	16µM*	-1%	8%
O/N=C1/CC/C(=N\O)c2nn(-c3ccccc3)nc21	0	5.8µM*	-5%	-4%	0%	5%
CCCC(=O)C1=C(c2ccc(C)cc2)N(C(=O)CCC)n2cnnc2S1	/	20µM*	/	/	/	/
CC1=CC2=C(OC1N(C)C)c1cccc3cccc(c13)C2=O (configuration not stated)	?	?	-5%	28µM*	0%	-7%
CCOc1cccc(C(=O)NC(=S)Nc2ccc(N3CCN(CC)CC3)cc2)c1	-8	-1%	1%	7.1µM*	0%	-2%
CCOc1ccccc1-n1nnnc1SCC(=O)Nc1cc(C)on1	6	?	-6%	23%	3%	1%
CCOc1ccc2nc3cc(N)ccc3c(N)c2c1	?	/	/	?	/	-29%
O=C(CN1CCCN(S(=O)(=O)c2ccc(Br)s2)CC1)Nc1ccc(Cl)cc1	2	?	-2%	11%	0%	5%
O=C(COC(=O)CCC1CCCC1)Nc1nc2c(F)c(F)c(F)cc2s1	10	?	1%	25µM*	0%	1%
CCCCOc1ccc(/C=C/C(=O)OCC(=O)c2c(N)n(C)c(=O)n(C)c2=O)cc1OCC	5	-13%	-9%	?	0%	7%
OCc1ccnc2c(O)cccc12	9	6.3µM*	-1%	-1%	?	-16%
O=C(O)CCCNc1cc(N2CCN(C(=O)c3ccco3)CC2)c2noc3c2c1C(=O)c1ccccc1-3	?	?	?	16µM*	0%	?
Cn1cc(/C=N/n2cnc3scc(-c4ccc(Cl)cc4)c3c2=O)c2ccccc21	0	3.5µM*	-1%	11µM*	0%	6%
NC(=S)N/N=C1\CC(c2ccc3c(c2)OCCCO3)Oc2ccc(F)cc21 (configuration not stated)	4	18µM*	-5%	/	?	-9%
C/C(CCc1ccc2c(c1)OCO2)=N\NC(=S)NC(C)C	-1	?	1%	-11%	11%	15%
CCOc1ccc(S(=O)(=O)N2CCC(C(=O)OCc3cccc(OC)c3OC)CC2)cc1	/	-12%	0%	/	1%	/
C[C@H](NC(=O)c1nc[nH]c1C(=O)N[C@@H](Cc1ccccc1)C(=O)OCc1ccccc1)C(=O)OC(C)(C)C	0	?	-7%	8%	-1%	3%
COc1ccc(OCC(=O)NNC(=S)NC(=O)C2CCCCC2)cc1	/	0%	/	/	0%	8%
Cc1ccc(Cl)cc1NC(=O)COc1ccccc1	-4	0%	1%	8%	0%	-5%
Cn1c(=O)c2[nH]c(Nc3ccccc3)nc2n(C)c1=O	1	?	-1%	6%	-1%	5%
COc1cccc(NC(=O)Cn2c(=O)oc3cc(S(=O)(=O)N4CCCC4)ccc32)c1	7	-1%	-7%	/	1%	-1%
SMILES	Menin-MLL FL inh	Chronic BCR inh	TSG101-PTAP inh	Menin MLL FP TR	B2AR arrestin	CXXC DNA block
Cc1[nH]c(=O)[nH]c(=O)c1S(=O)(=O)N1CCC(C(=O)NC(C)c2ccccc2)CC1 (configuration not stated)	4	4%	0%	2%	0%	-3%
COc1ccc(/C=C2/C(=O)ON=C2C)cc1Br	0	?	0%	-2%	0%	-2%
OC1(C#Cc2c(-c3ccsc3)oc3ccc(N4CCOCC4)cc23)CCCCC1	/	/	0%	/	/	/
Cc1c(C(=O)Nc2ccccc2F)cnn1-c1ccccc1	6	?	-6%	2%	-1%	-1%
COc1ccc(CCNC(=O)c2cn(C)c3ccc(S(=O)(=O)N4CCOCC4)cc3c2=O)cc1OC	/	-11%	-2%	/	0%	-15%
O=C(Cn1cnc2sc(-c3ccccc3)cc2c1=O)NCc1ccco1	11	0%	2%	25µM*	1%	6%
O=C(Cn1c(=O)oc2cc(S(=O)(=O)N3CCCC3)ccc21)NC1CCCc2ccccc21 (configuration not stated)	7	5%	-5%	32µM*	0%	23%
CSc1ccccc1NC(=O)c1ccc(CN2CCOCC2)cc1	-1	-5%	0%	18%	0%	-8%
COc1ccc(NC(=O)c2cc(=O)[nH]c3ccccc23)cc1	-10	1%	-5%	-14%	-1%	-3%
CN1CCc2c(sc3c2C(=O)NC(c2cccs2)N3)C1 (configuration not stated)	?	-1%	-21%	28µM*	0%	20%
O=C1C=C(N2CCN(c3ccccn3)CC2)C(=O)c2c(O)ccc(O)c21	/	/	-4%	/	/	/
O=C(Nc1ccccc1N1CCCCC1)c1ccc(F)c(S(=O)(=O)N2CCOCC2)c1	/	3%	-1%	/	0%	/
COCCNC(=S)N/N=C(\C)CCc1ccc2c(c1)OCO2	0	20µM*	-3%	-8%	?	-14%
CC/C(C)=N\NC(=O)CNC(=O)c1ccc(Cl)cc1Cl	0	13µM*	-1%	6%	0%	5%
Cc1cccc(C)c1NC(=O)COC(=O)c1cc(S(=O)(=O)Nc2ccc(Cl)cc2)ccc1O	/	1%	-8%	/	-1%	/
O=C(Nc1nc(-c2ccc(S(=O)(=O)N3CCCC3)cc2)cs1)C1COc2ccccc2O1 (configuration not stated)	5	?	-3%	10µM*	0%	20%
COc1ccc(Nc2nc(CC(C)=O)ns2)cc1	1	4%	1%	4%	-1%	1%
CNc1cc(-n2nc(C)cc2-c2ccccc2)ncn1	2	-5%	-5%	1%	-1%	2%
Cc1cccc(NC(=S)NC(=O)c2cc(-c3ccccc3)nc3ccccc23)c1	-1	-4%	-7%	35µM*	0%	-1%
COc1ccccc1NC(=O)N1CCC(c2nc3cc(C)c(C)cc3[nH]2)CC1	-4	18µM*	-4%	26%	0%	1%
